23 compounds from PubChem BioAssay (NCATS) can be followed below.

Results filed as inconclusive are left out. More than one record can exist for a structure, and the calls need not agree. Calls of active or inactive are those of the source. Calls come from the whole dose curve; as a rule, active = well fitted curve in the direction sought with a large enough effect; inconclusive = small, poorly fitted or top-dose-only effect, or another doubt; inactive = no such curve, though single readings can be large; an effect the other way counts as inactive or inconclusive.

The target of test [1] is Thioredoxin reductase 1, cytoplasmic (Rattus norvegicus) (UniProt O89049). The test is described as follows: qHTS Assay for Substrates of Mammalian Selenoprotein Thioredoxin Reductase 1 (TrxR1) (AID 488772).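 Note: NADPH fluorescence in the first read after selenite addition and not the 8 min delta; series mostly up to about 57 µM; a drop in NADPH fluorescence below the no-compound background marks a TrxR1 substrate.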 In short, it runs like this:
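Quantitative HTS in Tris-HCl buffer at pH 7.5 with EDTA and Tween-20, using rat TrxR1, 400 uM NADPH and 400 uM selenite (final). A fall in initial NADPH fluorescence relative to background marked substrate behaviour.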
For orientation: In qHTS, concentration-response curves come from the screen itself.

For test [2] the target is unchanged. The experiment in a line: qHTS Assay for Inhibitors of Mammalian Selenoprotein Thioredoxin Reductase 1 (TrxR1) (AID 488773).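 Note: drop in NADPH fluorescence over an 8 min run after selenite addition; series mostly up to about 57 µM; nearly all actives have a fitted effect of over 40% in size.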 In short, it runs like this:
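Steps: enzyme (90 nM) plus NADPH (400 uM final), 5 min at ~22 deg C; compound added, 15 min; selenite (400 uM final) added; fluorescence followed for 8 min. Concentration-response curves derived from the normalized delta values.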

The target in test [3] is Flap endonuclease 1 (Homo sapiens) (UniProt P39748). The experiment in a line: qHTS Validation Assay for the Inhibitors of Human Flap endonuclease 1 (FEN1) (AID 488816). In short, it runs like this:
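Human FEN1 (10 nM) preincubated 15 min at room temperature with compounds, then flap DNA substrate added at 50 nM final. Fluorescence read at 0 and 15 min; concentration-response fitted with four-parameter Hill equation.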

Test [4] has as its target M-phase phosphoprotein 8 (Homo sapiens) (UniProt Q99549). The experiment in a line: qHTS Validation Assay for Inhibitors for MPP8 Chromodomain Interactions with Methylated Histone Tails (AID 488949). Note: nearly all actives have a fitted effect of over 55% in size. Note: potency is the fitted concentration of half-maximal effect. In short, it runs like this:
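MPP8 (50 nM) was preincubated with biotinylated H3(1-18)K9me3 peptide (50 nM) in PBS pH 7.4, 0.01% Tween-20 for 30 min at room temperature, then with compounds for 30 min; binding was detected by AlphaScreen.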

In test [5] the target is Chromobox protein homolog 1 (Homo sapiens) (UniProt P83916). The experiment in a line: qHTS Validation Assay for Inhibitors of HP1-beta Chromodomain Interactions with Methylated Histone Tails (AID 488953). Note: nearly all actives have a fitted effect of over 50% in size. Note: potency is the fitted concentration of half-maximal effect. In short, it runs like this: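 50 nM HP1-beta + 50 nM biotin-H3(1-18)K9me3, PBS pH 7.4, 0.01% Tween-20, 30 min RT; compound added, 30 min RT; AlphaScreen beads 10 ug/mL final, 30 min dark; luminescence read.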

Test [6] concerns the target Methanococcus maripaludis chaperonin (MmCpn) (UniProt Q6LX38). The test is described as follows: High-Throughput Screening for Modulators of Cytosolic Chaperonin Activity: MmCpn Primary Screen (AID 488978).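 Note: 50 nM MmCpn enzyme hydrolysing 30 µM ATP at 37 °C.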 A digest of the protocol: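 MmCpn (50 nM final) was preincubated with compound 5 min at RT, then 30 uM ATP (final) was added and the reaction ran 10 min at 37C. ADP produced was detected by Transcreener HTRF (ex 320 nm; em 590/665 nm).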

The target in test [7] is D(1A) dopamine receptor (Homo sapiens) (UniProt P21728). The experiment in a line: HTS Assay for Allosteric Agonists of the Human D1 Dopamine Receptor: Primary Screen for Agonists (AID 488981). In short, it runs like this: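 Tetracycline-induced HEK293 Trex D1 cells with forced coupling to calcium, loaded with no-wash calcium dye; kinetic fluorescence read 180 s after compound addition for agonism, then a further 180 s after an EC20 dopamine challenge for potentiation.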

The target is the same in test [8]. The test is described as follows: HTS Assay for Allosteric Agonists of the Human D1 Dopamine Receptor: Primary Screen for Antagonists (AID 488983).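 Note: calcium flux response to an EC80 dopamine challenge measured with no-wash dye; nearly all actives have a fitted effect of over 65% in size.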 Note: potency is the fitted concentration of half-maximal effect. A digest of the protocol: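 Cells are induced with tetracycline and incubated overnight at 30 C, then loaded with calcium dye for 30 to 90 minutes at room temperature. Compound addition is followed by a 180 s read, then an EC80 dopamine addition and another 180 s read.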

Test [9] has as its target ATP-dependent 6-phosphofructokinase (Trypanosoma brucei brucei) (UniProt O15648). The experiment in a line: qHTS Assay to Find Inhibitors of T. brucei phosphofructokinase: hit validation (AID 492961).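 Note: luminescence reports ADP formed as PFK phosphorylates fructose-6-phosphate with ATP; series mostly up to about 51 µM.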 In short, it runs like this:
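Inhibition of parasite PFK is measured as reduced ADP formation, quantified via luciferase after ATP depletion. Assay used 0.1 mM ATP, 0.5 mM F6P, 1.25 nM enzyme, 45 min incubation.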

The target in test [10] is Transient receptor potential cation channel subfamily V member 1 (Homo sapiens) (UniProt Q8NER1). The test is described as follows: HTS Assay for Compounds that Act as Enhancers of the Vanilloid Receptor 1 (AID 488979). In short, it runs like this: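 TRPV1 cells loaded with Fluo-8 calcium dye; compound added and Ca2+ signal (ex 480/em 520 nm) followed 3 min, then capsaicin at EC20 added and read 2 more min to detect enhancement.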
Transient receptor potential cation channel subfamily V member 1 (Homo sapiens), sequence (Q8NER1 whole entry, looked up): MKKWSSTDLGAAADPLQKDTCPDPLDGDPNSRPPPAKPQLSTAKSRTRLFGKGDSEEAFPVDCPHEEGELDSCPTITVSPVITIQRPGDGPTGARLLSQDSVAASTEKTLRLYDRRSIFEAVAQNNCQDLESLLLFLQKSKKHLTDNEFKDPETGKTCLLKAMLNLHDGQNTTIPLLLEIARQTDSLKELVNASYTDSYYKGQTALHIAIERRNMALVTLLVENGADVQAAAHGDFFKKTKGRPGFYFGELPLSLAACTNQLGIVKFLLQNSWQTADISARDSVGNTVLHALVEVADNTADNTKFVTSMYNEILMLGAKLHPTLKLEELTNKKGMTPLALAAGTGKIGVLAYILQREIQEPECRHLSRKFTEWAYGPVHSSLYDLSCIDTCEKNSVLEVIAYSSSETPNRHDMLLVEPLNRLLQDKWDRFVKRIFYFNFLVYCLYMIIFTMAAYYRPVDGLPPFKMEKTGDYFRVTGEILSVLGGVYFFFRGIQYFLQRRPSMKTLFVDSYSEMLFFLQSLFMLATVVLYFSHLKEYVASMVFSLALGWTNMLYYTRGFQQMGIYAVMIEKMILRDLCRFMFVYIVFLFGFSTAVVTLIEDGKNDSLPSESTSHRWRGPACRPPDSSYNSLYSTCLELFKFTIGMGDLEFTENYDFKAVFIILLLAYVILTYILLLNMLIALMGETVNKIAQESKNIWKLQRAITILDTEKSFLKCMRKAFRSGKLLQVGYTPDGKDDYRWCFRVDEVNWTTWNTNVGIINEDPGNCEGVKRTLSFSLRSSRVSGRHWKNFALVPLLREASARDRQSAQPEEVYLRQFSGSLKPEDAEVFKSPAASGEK

M-phase phosphoprotein 8 (Homo sapiens), sequence (Q99549 whole entry, looked up): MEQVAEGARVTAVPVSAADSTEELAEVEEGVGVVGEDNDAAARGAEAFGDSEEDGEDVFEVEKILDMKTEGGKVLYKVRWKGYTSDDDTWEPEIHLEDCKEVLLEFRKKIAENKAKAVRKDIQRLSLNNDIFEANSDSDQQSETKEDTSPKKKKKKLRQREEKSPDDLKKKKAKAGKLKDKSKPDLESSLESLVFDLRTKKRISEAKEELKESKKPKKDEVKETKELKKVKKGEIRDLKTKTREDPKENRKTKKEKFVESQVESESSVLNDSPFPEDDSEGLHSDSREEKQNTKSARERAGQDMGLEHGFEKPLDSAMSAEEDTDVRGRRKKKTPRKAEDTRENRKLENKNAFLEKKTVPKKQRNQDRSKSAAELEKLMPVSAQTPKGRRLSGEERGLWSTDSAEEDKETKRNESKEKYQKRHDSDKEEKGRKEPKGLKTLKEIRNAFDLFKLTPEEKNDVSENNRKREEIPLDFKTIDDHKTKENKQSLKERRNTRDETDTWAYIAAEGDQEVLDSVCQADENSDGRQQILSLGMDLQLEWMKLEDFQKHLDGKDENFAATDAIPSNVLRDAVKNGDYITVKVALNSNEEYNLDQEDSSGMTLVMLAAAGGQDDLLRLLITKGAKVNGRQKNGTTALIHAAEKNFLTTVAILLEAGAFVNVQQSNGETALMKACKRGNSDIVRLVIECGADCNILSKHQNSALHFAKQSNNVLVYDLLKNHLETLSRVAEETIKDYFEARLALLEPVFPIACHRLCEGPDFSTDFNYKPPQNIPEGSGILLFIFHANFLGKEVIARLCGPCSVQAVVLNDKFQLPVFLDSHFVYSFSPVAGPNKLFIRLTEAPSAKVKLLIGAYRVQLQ
D(1A) dopamine receptor (Homo sapiens), sequence (P21728 whole entry, looked up): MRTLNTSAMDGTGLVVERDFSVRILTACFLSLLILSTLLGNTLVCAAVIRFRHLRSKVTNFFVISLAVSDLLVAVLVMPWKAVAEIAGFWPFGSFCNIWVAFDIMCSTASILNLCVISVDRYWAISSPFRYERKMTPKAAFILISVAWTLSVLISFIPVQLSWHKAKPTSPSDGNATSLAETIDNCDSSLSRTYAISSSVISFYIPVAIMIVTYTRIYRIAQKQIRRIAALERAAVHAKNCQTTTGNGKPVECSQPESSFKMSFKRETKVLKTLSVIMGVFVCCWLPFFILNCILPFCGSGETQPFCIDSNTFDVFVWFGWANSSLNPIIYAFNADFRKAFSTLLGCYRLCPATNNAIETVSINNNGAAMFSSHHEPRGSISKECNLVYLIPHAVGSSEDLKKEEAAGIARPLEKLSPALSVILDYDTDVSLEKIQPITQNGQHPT
Thioredoxin reductase 1, cytoplasmic (Rattus norvegicus), sequence (O89049 whole entry, looked up): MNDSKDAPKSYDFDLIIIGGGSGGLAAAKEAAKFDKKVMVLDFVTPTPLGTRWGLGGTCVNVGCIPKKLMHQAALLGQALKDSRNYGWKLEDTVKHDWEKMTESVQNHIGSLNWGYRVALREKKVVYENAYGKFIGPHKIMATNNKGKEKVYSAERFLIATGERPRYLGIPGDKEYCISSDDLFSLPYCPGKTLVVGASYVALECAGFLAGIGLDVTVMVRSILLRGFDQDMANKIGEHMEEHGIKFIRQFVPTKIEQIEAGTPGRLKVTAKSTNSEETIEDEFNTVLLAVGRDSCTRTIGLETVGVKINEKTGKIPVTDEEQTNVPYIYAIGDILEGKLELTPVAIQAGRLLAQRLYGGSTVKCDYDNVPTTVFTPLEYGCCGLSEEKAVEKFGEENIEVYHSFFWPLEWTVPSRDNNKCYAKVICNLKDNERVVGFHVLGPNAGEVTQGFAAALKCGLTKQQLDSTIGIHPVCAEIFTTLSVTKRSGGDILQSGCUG
Chromobox protein homolog 1 (Homo sapiens), sequence (P83916 whole entry, looked up): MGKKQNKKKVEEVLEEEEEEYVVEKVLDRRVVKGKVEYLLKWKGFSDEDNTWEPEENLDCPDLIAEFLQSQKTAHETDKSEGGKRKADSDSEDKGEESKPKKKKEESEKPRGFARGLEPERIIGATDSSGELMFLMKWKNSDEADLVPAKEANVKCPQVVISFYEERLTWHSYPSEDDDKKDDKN
Methanococcus maripaludis chaperonin (MmCpn), sequence (Q6LX38 1-543): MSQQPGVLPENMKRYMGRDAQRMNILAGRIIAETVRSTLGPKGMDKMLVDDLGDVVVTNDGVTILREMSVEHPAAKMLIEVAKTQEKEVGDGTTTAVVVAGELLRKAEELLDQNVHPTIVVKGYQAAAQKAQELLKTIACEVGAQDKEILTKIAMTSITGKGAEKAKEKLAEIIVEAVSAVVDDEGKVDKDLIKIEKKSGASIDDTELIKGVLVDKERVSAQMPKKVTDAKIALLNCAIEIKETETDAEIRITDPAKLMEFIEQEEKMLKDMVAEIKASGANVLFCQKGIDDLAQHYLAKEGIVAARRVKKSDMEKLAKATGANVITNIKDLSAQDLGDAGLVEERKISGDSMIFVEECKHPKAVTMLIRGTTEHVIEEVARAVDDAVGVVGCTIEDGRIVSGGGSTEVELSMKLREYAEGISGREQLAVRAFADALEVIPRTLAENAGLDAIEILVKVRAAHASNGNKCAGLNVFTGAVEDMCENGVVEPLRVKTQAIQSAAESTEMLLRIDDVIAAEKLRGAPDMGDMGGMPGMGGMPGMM
Flap endonuclease 1 (Homo sapiens), sequence (P39748 whole entry, looked up): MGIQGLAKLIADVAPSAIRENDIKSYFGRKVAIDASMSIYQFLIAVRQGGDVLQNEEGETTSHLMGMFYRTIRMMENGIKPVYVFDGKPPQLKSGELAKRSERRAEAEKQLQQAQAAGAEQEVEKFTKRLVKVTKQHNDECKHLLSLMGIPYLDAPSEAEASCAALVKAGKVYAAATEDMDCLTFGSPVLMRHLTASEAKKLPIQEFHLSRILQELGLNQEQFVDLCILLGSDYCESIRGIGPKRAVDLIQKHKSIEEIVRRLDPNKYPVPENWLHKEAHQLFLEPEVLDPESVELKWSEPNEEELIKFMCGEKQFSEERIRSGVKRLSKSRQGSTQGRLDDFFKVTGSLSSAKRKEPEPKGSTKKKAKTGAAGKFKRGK
ATP-dependent 6-phosphofructokinase (Trypanosoma brucei brucei), sequence (O15648 whole entry, looked up): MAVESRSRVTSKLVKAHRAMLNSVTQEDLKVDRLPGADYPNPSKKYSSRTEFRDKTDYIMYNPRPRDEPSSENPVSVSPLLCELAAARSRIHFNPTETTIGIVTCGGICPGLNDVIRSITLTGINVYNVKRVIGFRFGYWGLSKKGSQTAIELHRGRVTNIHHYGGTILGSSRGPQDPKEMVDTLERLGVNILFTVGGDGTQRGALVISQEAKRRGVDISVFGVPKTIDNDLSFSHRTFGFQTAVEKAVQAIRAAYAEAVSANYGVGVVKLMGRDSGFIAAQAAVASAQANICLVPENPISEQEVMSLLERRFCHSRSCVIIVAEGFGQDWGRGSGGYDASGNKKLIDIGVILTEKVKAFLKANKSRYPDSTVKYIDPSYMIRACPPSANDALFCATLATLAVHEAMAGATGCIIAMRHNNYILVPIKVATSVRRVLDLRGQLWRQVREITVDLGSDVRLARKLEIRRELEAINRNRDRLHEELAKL

Consider `CCCC1O[C@@H]2C[C@H]3[C@@H]4CCC5=CC(=O)C=C[C@]5(C)[C@H]4[C@@H](O)C[C@]3(C)[C@]2(C(=O)CO)O1` (stereo partly drawn), for which the call in test [1], in [2], in test [3] and in test [6] was inactive. Further, the Potency result in [4], in test [5], in [7] and in test [8] was “inactive” throughout.
For the compound `Cc1c(N(C)CS(=O)(=O)O)c(=O)n(-c2ccccc2)n1C`, the compound was called inactive in test [9].
The same measure, in the same setting: the same measure for `Cc1ncc(CSSCc2cnc(C)c(O)c2CO)c(CO)c1O`: “inactive”; for `O=C1[C@H]2CCCC[C@H]2C(=O)N1CCCCN1CCN(c2nsc3ccccc23)CC1`: “inactive”.
Same read-out and setting: the same measure for `CC1=C(C(=O)OC(C)C)C(c2cccc([N+](=O)[O-])c2)C(C(=O)OC2CN(C(c3ccccc3)c3ccccc3)C2)=C(N)N1` (stereo not drawn): “inactive”.
For the compound `C[C@]12CC[C@@H]3c4ccc(O)cc4CC[C@H]3[C@@H]1CC[C@@H]2O`, the result in test [1], in test [2], in [3], in test [6], in test [10] and in test [9] was inactive. Besides, the Potency result in [4], in [5], in test [7] and in test [8] was “inactive” in each case.
For `CC[C@H](C)C(=O)O[C@H]1CCC=C2C=C[C@H](C)[C@H](CC[C@@H]3C[C@@H](O)CC(=O)O3)[C@H]21`, the compound was called inactive in [1], in test [2], in test [3] and in [6]. For the same compound, the Potency result in test [4], in [5], in test [7] and in test [8] was “inactive” throughout.
Take `COc1cc(-c2ccc(=O)[nH]n2)ccc1OC(F)F`: the Potency result in test [4] was “inactive”. Further, in test [10], the outcome was inactive.
As for `Cc1c(F)c(N2CCNC(C)C2)cc2c1c(=O)c(C(=O)O)cn2C1CC1` (stereo not drawn), the compound was classed as inactive in test [9].
With `C1CCc2nnnn2CC1`, the compound was called inactive in test [1], in test [2], in test [3], in test [6] and in [10]. For the same compound, the Potency result in test [4], in [5], in test [7] and in test [8] was “inactive” in each case.
Regarding `CN1C2CCC1CC(OC(=O)c1c[nH]c3ccccc13)C2` (stereo not drawn), the call in test [1], in test [2], in test [3], in test [6] and in [10] was inactive. Besides, the Potency entry in [4], in [5], in test [7] and in test [8] was “inactive” in each case.
In the case of `O=C(O)c1cc2cc(Cc3cccnc3)ccc2o1`, the result in test [1], in test [2], in [3], in test [6] and in test [10] was inactive. Moreover, the Potency result in test [4], in [5], in test [7] and in test [8] was “inactive” each time.
As for `COC(=O)[C@H]1[C@H]2C[C@H]3c4[nH]c5ccccc5c4CCN3C[C@H]2CC[C@@H]1O`, the outcome in [1], in test [2], in [6] and in test [10] was inactive. Also, the Potency entry in test [4], in test [5], in test [7] and in test [8] was “inactive” each time.
For the compound `N[C@@H](Cc1cnc[nH]1)C(=O)O`, the result in [1], in test [2], in test [3], in test [6] and in [10] was inactive. Further, the Potency entry in [4], in [5], in [7] and in [8] was “inactive” throughout.
`CC1(C)CCC(NC(=O)[C@@H](N)CCC(=O)O)CC1`: the result in test [1], in [2], in [3], in [6] and in [10] was inactive. For the same compound, the Potency entry in [4], in [5], in [7] and in test [8] was “inactive” throughout.
Take `CCOc1ccc(NC(=O)CC(C)O)cc1` (stereo not drawn): the compound was called inactive in [9].
On to `COc1cc(NS(C)(=O)=O)ccc1Nc1c2ccccc2nc2ccccc12`, for which the compound was called inactive in [1], in [2], in test [3], in test [6], in [10] and in test [9]. Moreover, the Potency in test [4] is 39.8 µM (active) and inactive; in [5], 79.4 µM (active); in test [8] it was 1.12 µM (active). For the same compound, the Potency entry in [7] is “inactive”.
On to `CCCn1c(=O)[nH]c(=O)c2[nH]cnc21`, for which the compound was called inactive in test [1], in [2], in test [3], in test [6] and in [10]. Further, the Potency result in test [4], in test [5], in [7] and in [8] was “inactive” each time.
Consider `CCCCCCCCCCCCCCNCCO`, for which the result in [9] was inactive.
As for `CC(CCc1ccccc1)NCC(O)c1ccc(O)c(C(N)=O)c1` (stereo not drawn), the result in test [1], in test [2], in test [3], in [6] and in [10] was inactive. Besides, the Potency result in test [4], in test [5], in [7] and in test [8] was “inactive” in each case.
On to `COc1cc(C(=S)N2CCOCC2)cc(OC)c1OC`, for which the compound was called inactive in [9].
Turning to `CC(C)C[C@H]1C(=O)N2CCC[C@H]2[C@]2(O)O[C@](NC(=O)[C@@H]3C=C4c5cccc6[nH]c(Br)c(c56)C[C@H]4N(C)C3)(C(C)C)C(=O)N12`, the compound was classed as inactive in [1], in test [2], in test [3] and in test [6]. The Potency entry in test [4] and in test [7] was “inactive” throughout.
Consider `Nc1cc(Cl)c(NC2=NCCN2)c(Cl)c1`, for which the call in test [1], in test [2], in test [3], in [6], in test [10] and in test [9] was inactive. Also, the Potency result in test [4], in [5], in [7] and in test [8] was “inactive” throughout.
